According to PubChem BioAssay (NCATS):
Results filed as inconclusive are left out. Unmarked numbers belong to inactive results. Active and inactive are the calls of the source. Calls come from the whole dose curve.

Each molecule was assayed against Atrial natriuretic peptide receptor 1 (Homo sapiens) (UniProt P16066) (assay: Natriuretic polypeptide receptor (hNpr1) antagonism - Pilot screen (AID 1347049)). Details: hNpr1 cells, antagonist mode cGMP read-out; series mostly up to 57.5 µM; activity change, negative = inhibition: at the top concentration.
Sequence of Atrial natriuretic peptide receptor 1 (Homo sapiens) (P16066 whole entry, looked up, the tested form may be a part): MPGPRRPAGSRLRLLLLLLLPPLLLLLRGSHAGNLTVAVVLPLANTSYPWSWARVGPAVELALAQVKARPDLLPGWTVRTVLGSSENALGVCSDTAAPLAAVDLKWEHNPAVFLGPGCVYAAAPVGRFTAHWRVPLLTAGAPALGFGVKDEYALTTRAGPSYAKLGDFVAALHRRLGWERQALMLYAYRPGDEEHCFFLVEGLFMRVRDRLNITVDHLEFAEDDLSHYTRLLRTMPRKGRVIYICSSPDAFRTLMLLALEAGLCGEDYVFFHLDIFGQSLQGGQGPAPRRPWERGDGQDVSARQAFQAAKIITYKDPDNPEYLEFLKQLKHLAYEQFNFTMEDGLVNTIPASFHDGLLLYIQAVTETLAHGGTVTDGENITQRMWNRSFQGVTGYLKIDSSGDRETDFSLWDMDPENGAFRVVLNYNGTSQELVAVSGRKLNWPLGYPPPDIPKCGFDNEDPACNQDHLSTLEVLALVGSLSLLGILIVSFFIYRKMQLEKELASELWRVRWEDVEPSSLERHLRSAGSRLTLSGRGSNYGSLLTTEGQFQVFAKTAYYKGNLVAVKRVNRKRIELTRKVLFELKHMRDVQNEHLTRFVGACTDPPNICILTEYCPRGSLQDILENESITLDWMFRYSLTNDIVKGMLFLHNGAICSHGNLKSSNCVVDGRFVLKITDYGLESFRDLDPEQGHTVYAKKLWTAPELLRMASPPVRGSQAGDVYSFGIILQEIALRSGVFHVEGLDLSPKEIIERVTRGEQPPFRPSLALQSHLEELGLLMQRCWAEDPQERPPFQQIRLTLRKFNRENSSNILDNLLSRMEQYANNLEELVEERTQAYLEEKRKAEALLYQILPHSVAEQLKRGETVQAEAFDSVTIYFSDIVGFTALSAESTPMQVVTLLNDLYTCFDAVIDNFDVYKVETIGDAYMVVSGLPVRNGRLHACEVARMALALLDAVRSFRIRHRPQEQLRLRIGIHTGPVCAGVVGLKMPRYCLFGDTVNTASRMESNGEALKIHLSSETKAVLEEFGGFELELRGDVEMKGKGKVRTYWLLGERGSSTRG
Experimental: In order to identify small molecular compounds that inhibit the hNpr1 receptor we developed a high-throughput assay to measure inhibition of the guanylate cyclase activity of the receptor. cGMP production was measured using a circular permutated Firefly luciferase (FLuc) enzyme functionally linked to the cGMP binding domain of human phosphodiesterase 5 (GloSensor technology pGS-40F, (Fan, F. et al. 2008). The cGMP-sensor was expressed in human embryonic kidney 293 (HEK-293) cells and FLuc activity was measured after stimulation with hNrp agonist peptide. hNrp agonists activates the receptor's associated guanylyl cyclase (GC) domain producing cGMP which then binds to the GloSensor resulting in FLuc activation, the enzymatic activity of which can be measured as bioluminescence with addition of luciferin substrate.
F. Fan, B. F. Binkowski, B. L. Butler, P. F. Stecha, M. K. Lewis, K. V. Wood, Novel genetically encoded biosensors using firefly luciferase. ACS Chem Biol 3, 346-351 (2008).
This assay was initially piloted by testing with a small diversity library of compounds with known pharmacological activity.
PROTOCOL TABLES (as described by Inglese J, Shamu CE and Guy RK. 2007)
SEQUENCE No. (e.g., 1, 2, 3, etc.); […] (e.g., Cells, Incubation, Reagent, etc.); VALUE and DESCRIPTION.
1. Cells. Seed 1500 HEK293 cGMP-sensor cells expressing hNpr1 per well in 4uL into Greiner 1536-well white/solid bottom high base, tissue culture-treated plates.
2. Incubation. Incubate plated cells at 37C in 5% CO2, 95% RH overnight.
3. Reagent. Add 1uL per well GloSensor reagent from Promega (2% final concentration) or CO2 independent media vehicle control to respective columns of Greiner 1536-well plates.
4. Incubation. Incubate plated cells at room temperature for 2 h, protect from light.
5. Compounds. Library compounds and A-71915 control added at 23 nL per well, transferred by Pin Tool.
6. Incubation. Incubate plated cells for 30 min. at room temperature, protect from light.
7. Detector. GloSensor baseline pre-read luminescence measured using CCD-based camera (Viewlux).
8. Compound. Add 1uL of hNppA peptide to 0.1 nM final concentration to stimulate hNpr1 or CO2 independent media as vehicle control.
9. Incubation. Incubate treated cells at room temperature for 20 min., protect from light.
10. Detector. GloSensor post-hNppA luminescence measured using CCD-based camera (Viewlux).
NOTES (numbers refer to Sequence numbers above)
1. HEK293 cells expressing hNpr1 and GIP/pGS-40F grown to 85-95% confluence (48-72 h) in T175 culture flasks (CO2 independent media supplemented with 10% FBS, 1% Pen/Strep antibiotics and 1 ug/mL puromycin). Trypsinize and harvest cells from T175 culture flasks and filter through 40 um cell strainer. Cells counted with Invitrogen Countess (30,000,000 - 50,000,000 cells/flask). Cells diluted to a final concentration of 375 cells/uL in CO2 independent media and a Millipore multidrop used to dispense 1500 cells per well (4uL/well) into 9 x 1536-well Greiner White/Solid bottom, high base tissue-culture treated (TC) plates and one Aurora 1536-well Black/Clear bottom, low base, TC plate (for visual inspection of cell health throughout the duration of the assay).
2. Cells incubated overnight at ambient temperature, 24 h. at 37C in 95% RH incubator protected from light, covered with metal lid with gas-exchange holes.
3. Prepare GloSensor Reagent (Promega): Reconstitute GloSensor luciferase substrate by adding 8.2mL Hepes buffer to 250mg substrate, mix well, protect from light and stored at -80C. Prepare a fresh 12% GloSensor solution in CO2 independent supplemented plating media (see above). Mix well and store at ambient temperature, protected from light. 1uL 12% GloSensor Luciferase Reagent added (2% final concentration) to respective columns of 9 x 1536-well Greiner plate with BioRaptr, 1uL CO2 independent plating media added to respective columns as vehicle control with BioRaptr.
4. […]
% is set by controls: 0 for no effect and ±100 for the full control effect.

| SMILES | activity change, negative = inhibition [%] | outcome |
| --- | --- | --- |
| O=C(CCCN1CCC2(CC1)C(=O)NCN2c1ccccc1)c1ccc(F)cc1 | -1.01 | – |
| NCCc1ccc(O)cc1 | 7.49 | – |
| O=C(O)CCCc1ccc(N(CCCl)CCCl)cc1 | 4.71 | – |
| CN1C(=O)CCS(=O)(=O)C1c1ccc(Cl)cc1 (stereo not given) | -3.72 | – |
| CC(C)c1cccc(C(C)C)c1O | 12.6 | – |
| CC(C)(C)NCC(O)c1ccccc1Cl (stereo not given) | 5.74 | – |
| Cc1ncsc1CCCl | -0.952 | – |
| CC(C)N(CCC(C(N)=O)(c1ccccc1)c1ccccn1)C(C)C (stereo not given) | – | inactive |
| CCC1(c2ccc(N)cc2)CCC(=O)NC1=O (stereo not given) | 19.7 | – |
| O=P1(N(CCCl)CCCl)NCCCO1 (stereo not given) | 6.19 | – |
| C=C(C)[C@H]1CN[C@H](C(=O)O)[C@H]1CC(=O)O | 10.5 | – |
| O=c1[nH]oc2c1CCNC2 | 15.9 | – |
| CC(NC(C)(C)C)C(=O)c1cccc(Cl)c1 (stereo not given) | -8.61 | – |
| COc1ccc2c(c1OC)C(=O)O[C@H]2[C@@H]1c2cc3c(cc2CCN1C)OCO3 | -2.49 | – |
| CCCCC/C=C\C/C=C\C/C=C\C/C=C\CCCC(=O)NCC(=O)O | -0.85 | – |
